From PubChem BioAssay (Tox21)
Inconclusive results are not listed. Entries that show only a call come without a potency. Activity calls are given as the source filed them. Calls follow the shape of the dose curve; as a rule, active = well fitted cell-killing curve with a large enough effect in the repeat runs; inconclusive = weak or mixed curves, or effect the other way; inactive = flat fitted curve, though single readings scatter.

Experiment: cAMP Responsive Elements (CRE) small molecule agonists, cell-based qHTS assay: qHTS cell viability counter screen (AID 2060914);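 also: viability read after 3 h of compound exposure; nearly all actives have a fitted effect of over 50% in size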
Conditions: CRE-bla HEK293T viability, CellTiter-Glo luminescence, 5 h; series mostly up to 92.4 µM
Summary of the method: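 CRE-bla HEK 293T cells, plated 18 h at 37 °C, were exposed to compounds for 3 h at 37 °C/5% CO2. Viability was then measured in the same wells by CellTiter-Glo luminescence after 30 min at room temperature.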

| Structure (SMILES) | Potency |
| --- | --- |
| Fc1ccc(C2(Cn3cncn3)OC2c2ccccc2Cl)cc1 (stereo not given) | inactive |
| N#CC(Br)(Br)C(N)=O | inactive |
| O=P1(NCCCl)OCCCN1CCCl (stereo not given) | inactive |
| CC(C)OC(=O)Nc1cccc(Cl)c1 | inactive |
| C[N+](C)(C)CC1CO1 (stereo not given) | inactive |
| CCOC(=O)CC(SP(=O)(OC)OC)C(=O)OCC (stereo not given) | inactive |
| Cc1ccc2cc3c(ccc4ccccc43)c3c2c1CC3 | inactive |
| Brc1ccc(Oc2ccccc2)cc1 | inactive |
| COC(=O)c1ccccc1N | inactive |
| ClC(Cl)=C(c1ccc(Cl)cc1)c1ccc(Cl)cc1 | inactive |
| Oc1ccc(C(c2ccc(O)cc2)(C(F)(F)F)C(F)(F)F)cc1 | inactive |
| CCOP(=O)(CN(CCO)CCO)OCC | inactive |
| O=NN1CCCC1 | inactive |
| CCCCOP(=O)(CCCC)OCCCC | inactive |
| O=S1(=O)OCCO1 | inactive |
| O=P1(N(CCCl)CCCl)NCCCO1 (stereo not given) | inactive |
| O=C(O)C1C(C(=O)O)C2(Cl)C(Cl)=C(Cl)C1(Cl)C2(Cl)Cl (stereo not given) | inactive |
| CCCC[n+]1ccccc1C | inactive |
| CC(C)(C)OOC(=O)c1ccccc1 | inactive |
| CC(COc1ccc(Oc2ccccc2)cc1)Oc1ccccn1 (stereo not given) | inactive |

| Structure (SMILES) | Potency |
| --- | --- |
| CC1=C(C(=O)Nc2ccccc2)S(=O)(=O)CCO1 | inactive |
| CC1(C)C(C=C(Cl)Cl)C1C(=O)OC(C#N)c1cccc(Oc2ccccc2)c1 (stereo not given) | inactive |
| CCOCn1c(-c2ccc(Cl)cc2)c(C#N)c(Br)c1C(F)(F)F | inactive |
| Cc1cccc(C)c1NC(=O)CN1CCCC1=O | inactive |
| COc1nc(NC(C)C)nc(NC(C)C)n1 | inactive |
| CCOP(=S)(OCC)SCS(=O)(=O)C(C)(C)C | inactive |
| COc1ccc2c3c1O[C@H]1[C@H](O)CC[C@H]4[C@@H](C2)N(C)CC[C@@]341 | inactive |
| COC(=O)Nc1nc2ccccc2[nH]1 | inactive |
| Brc1ccc(Br)cc1 | inactive |
| Cl[C@H]1OCCO[C@@H]1Cl | inactive |
| O=[N+]([O-])c1cccc2cccc([N+](=O)[O-])c12 | inactive |
| Nn1cnnc1 | inactive |
| ClCCCCBr | inactive |
| S=C1NCCN1 | inactive |
| COc1ccc(N)cc1 | inactive |
| CC(CCc1ccccc1)NC(C)C(O)c1ccc(O)cc1 (stereo not given) | inactive |
| CCCC[N+]1(C)[C@@H]2CC(OC(=O)[C@H](CO)c3ccccc3)C[C@H]1[C@@H]1O[C@@H]12 (stereo not given in full) | inactive |
| CC(=O)NC1CCSC1=O (stereo not given) | inactive |
| CC[C@H]1C[C@@H]2C[C@H]3c4[nH]c5ccc(OC)cc5c4CCN(C2)[C@@H]13 | inactive |
| C[C@@H](Oc1ccc(Cl)cc1Cl)C(=O)O | inactive |
